Data as given in the supplement of paper PMC6555819.

Tests used:
Assay in all cases: PBM binding z-score (relative to random genomic background probes); higher = stronger binding; sequences stand for … in GC…GCGATTGACAGCGTAGAATGAAGG
[1] = system: FXR:RXRa (NR concentration 270 nM, RXRa partner concentration 90 nM)
How it was run: (§1)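 Random background probes are the reference for binding z-scores. These scores derive from regression-normalized fluorescence on custom Agilent 4×180K protein-binding microarrays incubated 1 h with ligand-free nuclear receptor dimers. Binding was detected with antibodies against each partner (one per run).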

[2] = system: LXRa:RXRa (NR concentration 270 nM, RXRa partner concentration 90 nM)
How it was run: as §1

[3] = system: LXRa homodimer (NR concentration 270 nM)
How it was run: as §1

[4] = system: LXRb:RXRa (NR concentration 270 nM, RXRa partner concentration 90 nM)
How it was run: as §1

[5] = system: LXRb homodimer (NR concentration 270 nM)
How it was run: as §1

[6] = system: PPARa:RXRa (NR concentration 270 nM, RXRa partner concentration 90 nM)
How it was run: as §1

[7] = system: PPARg:RXRa (NR concentration 180 nM, RXRa partner concentration 90 nM)
How it was run: as §1

[8] = system: PPARg:RXRa 270nM:90nM, anti-RXR (NR concentration 270 nM, RXRa partner concentration 90 nM)
How it was run: as §1

[9] = system: PPARg:RXRa 30nM:10nM, anti-RXR (NR concentration 30 nM, RXRa partner concentration 10 nM)
How it was run: as §1

[10] = system: PPARg:RXRa 90nM:30nM, anti-RXR (NR concentration 90 nM, RXRa partner concentration 30 nM)
How it was run: as §1

Row | Sequence | PBM binding z-score [1] | PBM binding z-score [2] | PBM binding z-score [3] | PBM binding z-score [4] | PBM binding z-score [5] | PBM binding z-score [6] | PBM binding z-score [7] | PBM binding z-score [8] | PBM binding z-score [9] | PBM binding z-score [10]
1 | CCTGCTTGGTCATGGTCAGCTAATCTACAGTATG | -0.315 | -0.299 | -0.539 | -0.459 | -0.639 | -0.334 | -0.171 | -0.154 | -0.537 | -0.192
2 | AGAACGAGGGCACGCTGGGTTGATAGCAGAGTAG | 1.04 | 0.969 | -0.399 | 0.12 | -0.802 | 2.11 | 2.01 | 1.91 | 0.228 | 1.15
3 | GCAGACAGGTGAAACGCAGGTAACTCAGGGTGGC | -0.388 | 0.00311 | -0.515 | -0.48 | -1 | 0.864 | 0.383 | -0.117 | -0.52 | -0.467
4 | CCTAGTTGGTCAACGTCACACACGCTATAGGTAC | 0.458 | 0.525 | 0.431 | 0.877 | 0.581 | 0.58 | 1.25 | 0.719 | 0.299 | 0.407
5 | TCGGGTAGGTTAGGGGCATTCAGAATGGCGTCGA | 1.49 | 1.32 | 0.575 | 2.21 | 1.8 | 1.85 | 0.499 | 1.7 | 1.98 | 1.74
6 | ATCGAAAGGTCGACGAGGTCAGTATACACCGTTT | 5.54 | 5.03 | 1.52 | 4.61 | 0.78 | 5.04 | 3.64 | 4.13 | 1.28 | 2.65
7 | GCGACTGGGGCATCAGCAGGTTACCGTAACTTAA | -0.346 | -0.107 | -0.365 | 0.443 | -0.973 | 1.18 | 0.623 | 0.961 | -0.441 | -0.00586
8 | CAAACTAGGTCAAGAGGTCAACGTCCGCTTCCCG | 6.68 | 6.31 | 5.46 | 5.27 | 1.55 | 6.6 | 9.74 | 8.42 | 7.54 | 8.92
9 | CCTAGTTGGTCAGGAGCTCACACACCGGATATGA | -0.0186 | -0.0451 | 0.119 | -0.266 | 0.143 | -0.0186 | 0.636 | 0.361 | -0.291 | -0.0665
10 | TGTTGTAGATCAATAGAGGTTAAGAAAGTGCGCT | 1.03 | 3.59 | 1.16 | 1.94 | 1.01 | 1.63 | 0.0938 | 0.944 | 0.473 | 0.795
11 | TCTTGTAGATCAAGCAGGTTAAGACAGCCTGAGT | 0.233 | 0.271 | -0.132 | 0.33 | -0.3 | 0.76 | 0.0477 | 1.3 | 2.29 | 1.76
12 | CGTCCAAGGTCAGAGAGGTCCGTGAATGCCGAGT | 4.9 | 3.08 | -0.0652 | 1.98 | -0.373 | 3.88 | 1.83 | 2.4 | -0.0552 | 1.08
13 | TCTCGGAGGACACGTAGGTCAGAGCTTTCCAGAG | 0.6 | 0.395 | -0.0787 | 0.22 | -0.976 | 1.09 | 0.109 | 1.13 | 2.08 | 1.61
14 | TCTCCTAGGTCAACGATGGTCAGCTAATCTGCTA | 4.13 | 3.59 | 0.622 | 2.49 | 0.781 | 3.76 | 2.68 | 3.76 | 3.64 | 3.51
15 | GATACAGGGTCAGCTAGATGCCAGAGTATGGAAA | 5.08 | 2.66 | -0.125 | 2.53 | -0.514 | 4.79 | 4.08 | 3.48 | 0.884 | 2.4
16 | CCGACTGGGGCAAATGTTACCATACTCAGTACGA | 0.0667 | -0.122 | 0.0319 | 0.411 | -0.698 | 2.25 | 4.31 | 5.16 | 3.62 | 5.18
17 | CCTCGGAGGAGAGAAGGTCAGAGCTGTCCGCTTT | 0.811 | 0.874 | -0.155 | 0.734 | -0.806 | 1.62 | -0.501 | 0.307 | -0.994 | -0.582
18 | ATCTCTAGGTAACCACGTTCAGTGAATGCCGAAC | -0.0584 | -0.141 | 0.335 | -0.0295 | 0.814 | 0.308 | 0.571 | 0.503 | 0.0771 | 0.0954
19 | TCTATTGGTTGAAGGGCAACCGACGAGTCCGTTT | 0.476 | 0.767 | 0.01 | 0.546 | 0.657 | 1.23 | 0.669 | 2.98 | 3.37 | 3.23

Row | Sequence | PBM binding z-score [1] | PBM binding z-score [2] | PBM binding z-score [3] | PBM binding z-score [4] | PBM binding z-score [5] | PBM binding z-score [6] | PBM binding z-score [7] | PBM binding z-score [8] | PBM binding z-score [9] | PBM binding z-score [10]
20 | AGTGAAAGTTCACTAGGTAACGTAAGATTCAGCT | 4.44 | 5.02 | 3.08 | 2.88 | 0.454 | 4.5 | 6.12 | 6.07 | 3.52 | 5.3
21 | GCATTTAGGTAATACAAGGTGAAAGTCCGATTGT | 1.45 | 1.54 | 0.274 | 0.493 | -0.034 | 1.27 | 0.514 | 1.03 | 0.425 | 0.682
22 | GCTAGGAGGACAAGGTCAGAGCTTTGTCCGTAGA | 1.46 | 1.37 | -0.572 | 0.865 | -0.916 | 2.36 | 0.985 | 1.44 | -0.224 | 0.93
23 | ATGTGTAGGTTATCGGGTCATTCAGTTTGCGCAT | 3.54 | 3.13 | 1.9 | 3.3 | 1.26 | 4.08 | 4.09 | 4.29 | 1.54 | 3.43
24 | TCATATAAGTAAAGGTGAAAGTCGAACGATATGA | 1 | 1.25 | -0.151 | 1.26 | -0.205 | 2.77 | 1.98 | 2.93 | 3.99 | 3.46
25 | ATCTCTAGGTAAAGTTAAGTGAAAGATCGATAGA | 0.787 | 0.68 | 0.216 | 0.185 | 0.709 | 0.332 | 0.903 | 1.19 | 0.64 | 1.04
26 | ACAGACAGATGAGTGAAGGTAACTCAGCTGGACG | 0.536 | -0.0158 | -0.336 | -0.328 | -0.174 | -0.0253 | 0.883 | 0.561 | 0.259 | 0.0616
27 | CCTACTGGGCCAAATGTCATTGATTCCAATGCTC | 0.068 | -0.00295 | -0.00298 | 0.307 | -0.155 | 3.42 | 7 | 7.26 | 6.52 | 7.54
28 | TCTCGGAGGACACGAAAGGCCAGAGCTCGACATC | 0.554 | -0.137 | -0.548 | -0.341 | -1.2 | 0.0543 | 0.264 | 0.908 | 1.86 | 1.56
29 | ATATGTAGGTTATCGGGTCATTGAGTTTGCGCAT | 3.15 | 3.21 | 1.69 | 2.94 | 1.33 | 4.75 | 7.4 | 6.33 | 3.44 | 5.94
30 | CCGACTGGCGCAAGGTTACCATAACGCACAGCCA | 0.175 | 0.561 | -0.255 | 0.645 | -0.776 | 0.766 | 0.701 | -0.0732 | -0.409 | -0.61
31 | GAAACAGGGTCAGCTAGAGGCCAGAGTATGGAAA | 5.08 | 2.78 | -0.301 | 2.7 | -0.705 | 4.97 | 4.24 | 3.85 | 0.859 | 2.72
32 | ATCTCTAGGTAAAAGCTCAGTGAATCCCGAGGAT | -0.219 | -0.28 | -0.281 | -0.514 | 0.446 | 0.485 | 1.13 | 2.55 | 1.27 | 2.35
33 | CCTATGAGTTGACCATAAGGGCAACCGAAGCTCG | 0.925 | 0.669 | -0.0503 | 0.247 | 0.184 | 0.685 | 0.512 | 0.342 | -0.144 | -0.218
34 | ATACCAAGGTGATCGTAAGGTCGTTGATACTAAC | 2.06 | 1.46 | 0.729 | 1.42 | -0.157 | 1.71 | 0.613 | 0.737 | 0.111 | 0.398
35 | ATGCCAAGGTGATCGTGAGGTCGTTGATACTAAC | 1.44 | 0.89 | 0.206 | 0.945 | -0.844 | 1.55 | 0.467 | 0.399 | -0.303 | 0.00157
36 | ATCGGAAGGTCGAAGGTGAGTATACCCACCCGAA | 2.14 | 1.54 | -0.0479 | 1.23 | -0.0206 | 3.18 | 3.05 | 3.84 | 1.55 | 3.07
37 | CGCGAAAGGTCGGTTGAGGTGAGTATACGGATAA | 2.66 | 1.81 | -0.0594 | 1.38 | -0.0248 | 2.75 | 0.872 | 1.45 | 0.235 | 0.88
38 | CGAACGAGGGCATGAGTTGATAGGAAATGCCGAT | 0.317 | 0.134 | -0.459 | -0.00432 | -0.811 | 1.27 | 1.61 | 1.43 | 0.315 | 0.987
